This passage reports outcome and AC50 results from PubChem BioAssay (EPA / NIEHS).

Calls of active or inactive are those of the source. How the source made its calls: active means hit-call score of the fitted dose curve at least 0.9, where 1 is the maximum; inactive means score below 0.9.

The nature of assay [1]: ATG_CRE_CIS: Attagene CIS-FACTORIAL HepG2 Assay for human cAMP Responsive Element (CRE) binding protein 3 (AID 2282926). The settings on record: HepG2 CRE cis-reporter, Attagene multiplexed mRNA; actives raise or lower the signal. The method, boiled down:
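Liver-derived HepG2, transfected with a CRE-containing reporter panel, exposed 24 h; transcript levels sized and quantified by capillary electrophoresis of labelled amplicons; signal changes either way referenced to vehicle.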

Assay [2] has as its target CCAAT/enhancer-binding protein beta (Homo sapiens) (UniProt P17676). Nature of the assay: ATG_C_EBP_CIS: Attagene CIS-FACTORIAL HepG2 Assay for human CCAAT/Enhancer Binding Protein (C/EBP) beta (AID 2282927). The settings on record: HepG2 Attagene cis-factorial transcription factor reporter; actives raise or lower the signal. The essentials:
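Transiently transfected HepG2 (MRTU library, endogenous TF-driven promoters); 24 h dosing; total RNA → oligo(dT) RT → PCR → 6-FAM primer extension → HpaI digest → CE; fit bidirectionally vs DMSO.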

The nature of assay [3]: ATG_DR4_LXR_CIS: Attagene CIS-FACTORIAL HepG2 Assay for human Liver X Receptor (LXR), DR4 submotif (AID 2282929). The following applies: HepG2 Attagene DR4 cis-reporter, mRNA transcription; actives raise or lower the signal. The method, boiled down:
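DR4 cis-reporter in HepG2, 24 h exposure. Detection: RT-PCR, 6-FAM labelling, CE fragment analysis. Endpoint fitted bidirectionally, DMSO = baseline.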

Assay [4] addresses Aryl hydrocarbon receptor (Homo sapiens) (UniProt P35869). Put plainly: ATG_Ahr_CIS: Attagene CIS-FACTORIAL HepG2 Assay for human Aryl Hydrocarbon Receptor (Ahr) (AID 2282930). The settings on record: HepG2 AhR cis-factorial reporter transcription; actives raise or lower the signal. The essentials: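 Read-out: reporter mRNA quantified by RT-PCR with fluorescent primer extension and capillary electrophoresis. Human HepG2 liver cells carried transfected cis-promoter reporter units and were exposed to chemical for 24 h; gain or loss fitted relative to DMSO.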

Assay [5] in a line: ATG_AP_1_CIS: Attagene CIS-FACTORIAL HepG2 Assay for human Activator Protein 1 (AP-1) (AID 2282931). The settings on record: HepG2 Attagene cis-factorial AP-1 reporter mRNA; actives raise or lower the signal. The essentials:
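Cis-regulated reporter units transiently expressed in HepG2 report endogenous transcription-factor activity. Signal: reporter mRNA at 24 h, via RT-PCR and fluorescent capillary electrophoresis. Endpoint derived by bidirectional fitting, DMSO as negative control.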

Assay [6] can be described thus: ATG_AP_2_CIS: Attagene CIS-FACTORIAL HepG2 Assay for human Activator Protein 2 (AP-2) (AID 2282932). The following applies: HepG2 AP-2 cis-reporter, Attagene transcription factor profiling; actives raise or lower the signal. The essentials: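 Read-out: fluorescent reporter mRNA via RT-PCR and capillary electrophoresis, 24 h post-dose in transiently transfected HepG2. Endogenous factors drive cis-promoter reporters; gain or loss of signal fitted bidirectionally against DMSO.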

The nature of assay [7]: ATG_BRE_CIS: Attagene CIS-FACTORIAL HepG2 Assay for human Bone Morphogenetic Protein (BMP) Response Element (BRE) (AID 2282933). The following applies: HepG2 BMP response element reporter, Attagene transcription factor profiling; actives raise or lower the signal. The essentials:
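HepG2 cells transiently transfected with multiplexed cis-element reporter units were dosed with chemical for 24 h. Reporter mRNA was measured by RT-PCR with fluorescent labelling, HpaI digestion and capillary electrophoresis; bidirectional fitting relative to DMSO.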

The target in assay [8] is Retinoic acid receptor alpha (Homo sapiens) (UniProt P10276). Put plainly: ATG_DR5_RAR_CIS: Attagene CIS-FACTORIAL HepG2 Assay for human Retinoic Acid Receptor Alpha (RARE), DR5 submotif (AID 2282934). The settings on record: HepG2 Attagene cis-factorial RARE DR5 reporter, mRNA; actives raise or lower the signal. The essentials:
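Read-out: DR5-driven reporter transcript measured by RT-PCR, 6-FAM primer extension, HpaI digest and capillary electrophoresis. Human HepG2 liver cells carry transiently transfected cis-element reporter constructs; dosing lasts 24 h. Gain or loss of signal fitted against DMSO baseline.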

For assay [9], the target named is Transcription factor E2F1 (Homo sapiens) (UniProt Q01094). Put plainly: ATG_E2F_CIS: Attagene CIS-FACTORIAL HepG2 Assay for human E2F Transcription Factor 1 (AID 2282935). The settings on record: HepG2 Attagene cis-reporter, E2F reporter RNA transcripts; actives raise or lower the signal. The method, boiled down:
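Transient MRTU transfection of HepG2; 24 h compound exposure; RNA → oligo(dT) RT → PCR → FAM label → HpaI cut → CE fluorescence. Gain/loss of signal fit against DMSO.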

The nature of assay [10]: ATG_E_Box_CIS: Attagene CIS-FACTORIAL HepG2 Assay for human Enhancer Box (E-box) (AID 2282936). The following applies: HepG2 E-box cis-reporter transcription, actives raise or lower the signal. The method, boiled down:
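Transiently transfected HepG2, endogenous TF-driven reporters, 24 h dosing. Readout: RT-PCR plus capillary electrophoresis of fluorescent reporter fragments. Gain or loss of signal fitted bidirectionally against DMSO baseline.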

The nature of assay [11]: ATG_M_61_CIS: Attagene CIS-FACTORIAL HepG2 Assay for M61 Transcription Factor (Internal Marker) (AID 2282937). The following applies: HepG2 Attagene CIS-FACTORIAL M61 internal marker reporter; actives raise or lower the signal. The method, boiled down:
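Background-control endpoint: HepG2 cells with cis-regulated reporter constructs, 24 h exposure, reporter mRNA detected via fluorescent primer extension and capillary electrophoresis; values from bidirectional fitting with DMSO baseline.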

The nature of assay [12]: ATG_EGR_CIS: Attagene CIS-FACTORIAL HepG2 Assay for human Early Growth Response 1 (EGR1) (AID 2282938). The following applies: HepG2 Attagene CIS-FACTORIAL EGR reporter mRNA; actives raise or lower the signal. The method, boiled down:
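Endpoint derived by bidirectional fitting versus DMSO vehicle. Method: cis-promoter reporter units transfected into HepG2, 24 h dosing, RNA isolation, RT-PCR with 6-FAM primer extension and HpaI digestion, then capillary electrophoresis fluorescence detection.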

The nature of assay [13]: ATG_M_19_CIS: Attagene CIS-FACTORIAL HepG2 Assay for M19 Transcription Factor (Internal Marker) (AID 2282939). The following applies: HepG2 Attagene CIS-FACTORIAL M19 internal marker reporter; actives raise or lower the signal. The method, boiled down: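 HepG2 cells transiently transfected with cis-regulated multiple reporter transcription units were dosed for 24 h; reporter mRNA was quantified by RT-PCR, 6-FAM primer-extension labelling, HpaI digestion and capillary electrophoresis, with bidirectional fitting against DMSO baseline.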

Assay [14] in a line: ATG_Ets_CIS: Attagene CIS-FACTORIAL HepG2 Assay for human Erythroblast Transformation Specific (ETS) (AID 2282941). The settings on record: HepG2 ETS cis-reporter transcription, actives raise or lower the signal. The method, boiled down:
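Endogenous transcription factor activity read as reporter mRNA via RT-PCR and capillary electrophoresis, with gain or loss fitted bidirectionally against DMSO. Human HepG2 liver cells, transiently transfected CIS reporter constructs, 24 h exposure.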

Assay [15] has as its target Hepatocyte nuclear factor 3-beta (Homo sapiens) (UniProt Q9Y261). Nature of the assay: ATG_FoxA2_CIS: Attagene CIS-FACTORIAL HepG2 Assay for human Forkhead box A2 (FOXA2) (AID 2282942). The following applies: HepG2 cis-reporter transcription factor activity, 24 h; actives raise or lower the signal. The method, boiled down:
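Measured: reporter mRNA induction or loss in HepG2 transiently carrying multiple cis-regulated reporter units, 24 h after dosing. Quantified by RT-PCR plus capillary electrophoresis, normalised to DMSO.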

Assay [16] can be described thus: ATG_FoxO_CIS: Attagene CIS-FACTORIAL HepG2 Assay for human Forkhead box O (FoxO) (AID 2282943). The following applies: HepG2 Attagene cis-reporter, FoxO element, mRNA; actives raise or lower the signal. The essentials: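 Read-out: fluorescence of 6-FAM-labelled reporter cDNA fragments resolved by capillary electrophoresis. Transiently transfected HepG2 cells were dosed for 24 h; activity fitted in both directions relative to DMSO controls.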

Assay [17] is described as follows: ATG_GATA_CIS: Attagene CIS-FACTORIAL HepG2 Assay for human GATA Binding Protein (AID 2282944). The following applies: HepG2 GATA cis-element reporter, Attagene multiplex mRNA; actives raise or lower the signal. The essentials: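 HepG2 cells transiently transfected with multiplexed cis-element reporter units reflecting endogenous transcription factor activity; reporter mRNA measured after 24 h dosing by RT-PCR, 6-FAM labeling, HpaI digestion and capillary electrophoresis. Bidirectional fitting versus DMSO baseline.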

A short description of assay [18]: ATG_GLI_CIS: Attagene CIS-FACTORIAL HepG2 Assay for human Zinc Finger Protein GLI1 (AID 2282945). The settings on record: HepG2, Attagene cis-factorial reporter mRNA, GLI element; actives raise or lower the signal. The method, boiled down:
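Transiently transfected HepG2 cells report endogenous transcription factor activity via cis-element-driven reporter units. After 24 h compound exposure, reporter mRNA was measured by RT-PCR with capillary electrophoresis; bidirectional fitting against DMSO baseline.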

The nature of assay [19]: ATG_CMV_CIS: Attagene CIS-FACTORIAL HepG2 Assay for human CMV (Internal Marker) (AID 2282928).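 Further: endpoint acts as a background internal control marker rather than a target.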 The following applies: HepG2 CMV promoter reporter, transcription factor profiling; actives raise or lower the signal. The method, boiled down:
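Bidirectional fits against DMSO are applied to reporter mRNA, read by RT-PCR with capillary electrophoresis, from HepG2 cells exposed 24 h. The endpoint serves as an internal CMV background marker within the cis-factorial reporter panel.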

Assay [20] is described as follows: ATG_ERE_CIS: Attagene CIS-FACTORIAL HepG2 Assay for Estrogen Response Element (ERE) (AID 2282940). The following applies: HepG2 ERE cis-reporter, Attagene RNA transcript; actives raise or lower the signal. The essentials:
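HepG2 cells transiently transfected with cis-promoter-driven multiplexed reporter transcription units report endogenous TF activity. After 24 h compound exposure, reporter mRNA is quantified by RT-PCR with capillary electrophoresis fluorescence; bidirectional fitting versus DMSO baseline.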

CCAAT/enhancer-binding protein beta (Homo sapiens), sequence (P17676 whole entry, looked up): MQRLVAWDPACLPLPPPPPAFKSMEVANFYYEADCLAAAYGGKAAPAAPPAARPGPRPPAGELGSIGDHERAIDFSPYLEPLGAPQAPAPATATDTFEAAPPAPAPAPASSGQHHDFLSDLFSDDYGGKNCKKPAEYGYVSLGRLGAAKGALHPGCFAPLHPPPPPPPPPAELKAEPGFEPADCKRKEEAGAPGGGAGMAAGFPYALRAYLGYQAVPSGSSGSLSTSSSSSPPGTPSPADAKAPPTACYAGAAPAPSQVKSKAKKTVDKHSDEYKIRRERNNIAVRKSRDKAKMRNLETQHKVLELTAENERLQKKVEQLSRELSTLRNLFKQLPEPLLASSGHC
Transcription factor E2F1 (Homo sapiens), sequence (Q01094 whole entry, looked up): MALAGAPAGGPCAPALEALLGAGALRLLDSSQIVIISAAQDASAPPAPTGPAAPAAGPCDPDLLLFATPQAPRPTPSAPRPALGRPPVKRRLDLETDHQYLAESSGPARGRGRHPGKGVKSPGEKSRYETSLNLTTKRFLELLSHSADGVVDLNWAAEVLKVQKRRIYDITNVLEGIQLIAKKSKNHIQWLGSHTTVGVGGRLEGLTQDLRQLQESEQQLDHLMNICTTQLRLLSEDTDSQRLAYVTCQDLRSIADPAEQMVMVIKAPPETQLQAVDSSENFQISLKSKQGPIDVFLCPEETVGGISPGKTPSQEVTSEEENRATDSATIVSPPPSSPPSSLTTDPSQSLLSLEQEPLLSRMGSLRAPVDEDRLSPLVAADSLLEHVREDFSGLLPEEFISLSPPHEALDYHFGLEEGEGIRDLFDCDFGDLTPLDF
Hepatocyte nuclear factor 3-beta (Homo sapiens), sequence (Q9Y261 whole entry, looked up): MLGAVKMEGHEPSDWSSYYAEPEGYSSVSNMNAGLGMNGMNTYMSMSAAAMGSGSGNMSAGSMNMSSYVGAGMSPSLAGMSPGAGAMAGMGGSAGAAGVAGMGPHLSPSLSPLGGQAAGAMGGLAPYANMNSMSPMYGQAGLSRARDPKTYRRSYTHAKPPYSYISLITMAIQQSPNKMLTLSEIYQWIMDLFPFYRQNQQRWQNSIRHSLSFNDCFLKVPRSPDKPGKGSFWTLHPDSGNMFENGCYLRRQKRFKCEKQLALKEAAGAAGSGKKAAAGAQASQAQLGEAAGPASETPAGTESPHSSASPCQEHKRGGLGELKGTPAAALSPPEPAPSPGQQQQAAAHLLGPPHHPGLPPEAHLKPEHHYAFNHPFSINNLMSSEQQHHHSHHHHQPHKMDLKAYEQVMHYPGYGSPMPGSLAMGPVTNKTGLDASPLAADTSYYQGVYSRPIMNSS
Retinoic acid receptor alpha (Homo sapiens), sequence (P10276 whole entry, looked up): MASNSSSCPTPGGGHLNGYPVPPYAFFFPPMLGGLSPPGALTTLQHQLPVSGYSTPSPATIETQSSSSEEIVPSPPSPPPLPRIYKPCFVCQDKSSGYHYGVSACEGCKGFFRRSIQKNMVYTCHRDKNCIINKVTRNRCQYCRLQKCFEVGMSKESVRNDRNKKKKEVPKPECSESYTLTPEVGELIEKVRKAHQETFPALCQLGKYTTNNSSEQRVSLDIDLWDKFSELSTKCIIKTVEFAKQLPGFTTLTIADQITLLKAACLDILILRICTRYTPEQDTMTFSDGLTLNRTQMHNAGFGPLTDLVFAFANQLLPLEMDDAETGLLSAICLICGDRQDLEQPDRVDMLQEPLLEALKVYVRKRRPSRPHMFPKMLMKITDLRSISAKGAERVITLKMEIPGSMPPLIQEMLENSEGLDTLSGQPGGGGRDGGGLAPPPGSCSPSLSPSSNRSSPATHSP
Aryl hydrocarbon receptor (Homo sapiens), sequence (P35869 whole entry, looked up): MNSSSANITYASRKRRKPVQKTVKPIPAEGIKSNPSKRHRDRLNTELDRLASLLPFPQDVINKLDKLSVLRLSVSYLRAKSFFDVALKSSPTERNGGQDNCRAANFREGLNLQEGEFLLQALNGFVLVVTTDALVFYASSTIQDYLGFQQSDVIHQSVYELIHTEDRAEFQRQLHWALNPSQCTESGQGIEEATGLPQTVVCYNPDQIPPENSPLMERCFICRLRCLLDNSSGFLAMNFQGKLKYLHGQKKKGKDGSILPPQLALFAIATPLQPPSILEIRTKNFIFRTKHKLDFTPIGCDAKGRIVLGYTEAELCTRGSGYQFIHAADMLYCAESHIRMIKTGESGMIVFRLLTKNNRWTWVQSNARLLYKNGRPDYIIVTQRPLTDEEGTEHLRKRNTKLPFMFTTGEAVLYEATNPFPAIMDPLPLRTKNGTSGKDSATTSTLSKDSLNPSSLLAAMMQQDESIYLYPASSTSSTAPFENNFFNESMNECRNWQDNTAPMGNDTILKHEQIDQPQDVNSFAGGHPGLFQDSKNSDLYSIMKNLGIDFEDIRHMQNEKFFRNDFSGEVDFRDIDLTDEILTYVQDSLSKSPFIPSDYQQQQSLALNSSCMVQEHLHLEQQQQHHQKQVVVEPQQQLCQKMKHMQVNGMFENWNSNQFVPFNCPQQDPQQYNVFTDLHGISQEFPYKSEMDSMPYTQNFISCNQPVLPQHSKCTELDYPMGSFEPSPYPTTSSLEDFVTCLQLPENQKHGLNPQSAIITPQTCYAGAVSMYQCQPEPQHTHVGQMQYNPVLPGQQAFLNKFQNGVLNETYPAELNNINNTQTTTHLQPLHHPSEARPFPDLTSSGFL

In the case of `Cc1ccc(S(N)(=O)=O)cc1`, the result in assay [1], in assay [2], in assay [3], in assay [4], in [5] and in assay [6] was inactive. Moreover, the compound was called inactive in assay [7], in [8], in assay [9], in assay [10], in assay [11] and in assay [12]. The outcome in assay [13], in assay [14], in assay [15], in assay [16], in [17] and in [18] was inactive.
Turning to `C=CC(=C)CCCC(C)(C)OC(C)=O`, the outcome in [1], in assay [2], in assay [3], in assay [4], in [5] and in assay [6] was inactive. For the same compound, the call in assay [7], in assay [8], in [9], in assay [10], in [11] and in assay [12] was inactive. The outcome in assay [13], in assay [14], in [15], in [16], in assay [17] and in assay [18] was inactive.
On to `O=Cc1ccccc1S(=O)(=O)O`, for which the outcome in assay [1], in [2], in assay [19], in assay [4], in assay [5] and in [6] was inactive. The call in assay [8], in assay [9], in [10], in assay [11], in assay [12] and in assay [13] was inactive. The call in [14], in [15], in assay [16], in [17] and in assay [18] was inactive.
With `Clc1cc(Cl)c(-c2c(Cl)c(Cl)cc(Cl)c2Cl)cc1Cl`, the compound was called inactive in assay [1], in assay [2], in [4], in assay [6], in assay [7] and in assay [8]. The compound was called inactive in [9], in assay [10], in assay [11], in assay [12], in [13] and in [14]. Further, the result in assay [15], in assay [16], in assay [17] and in assay [18] was inactive. Besides, the AC50 – broadly, the concentration at which the activity in the assay is half-maximal – in [3] was 21.8 µM (active); in assay [5], 35 µM (active).
For the compound `O=C1CCCC=CCCCCCCCCCC1`, the compound was classed as inactive in assay [1], in assay [2], in [4], in assay [6], in assay [7] and in assay [8]. For the same compound, the result in assay [10], in assay [11], in [13], in [14], in [15] and in [16] was inactive. Moreover, the compound was called inactive in assay [17] and in [18]. Besides, the AC50 in assay [3] was 33.4 µM (active); in [5], 50.3 µM (active).
For `O=C1c2ccccc2C(=O)c2c(O)ccc(O)c21`, the result in [1], in assay [2], in [5], in [6], in assay [8] and in [9] was inactive. Further, the compound was called inactive in assay [11], in [12], in [14], in [15], in assay [16] and in assay [17]. Moreover, the compound was classed as inactive in assay [18]. Moreover, the AC50 is 3.02 µM (active) in assay [19], 0.296 µM (active) in [4] and 3.7 µM (active) in assay [10].
On to `CCCCC(CC)(CO)CO`, for which the call in assay [1], in assay [2], in assay [3], in assay [4], in assay [5] and in assay [6] was inactive. Also, the outcome in [7], in assay [8], in [9], in [10], in assay [11] and in [12] was inactive. The compound was called inactive in assay [13], in assay [14], in assay [15], in assay [16], in [17] and in [18].
For `CCCCC1(COC(=O)CCC(=O)O)C(=O)N(c2ccccc2)N(c2ccccc2)C1=O`, the outcome in assay [1], in assay [2], in [3], in assay [4], in assay [5] and in [6] was inactive. Moreover, the result in assay [8], in assay [9], in assay [10], in assay [11], in assay [12] and in [13] was inactive. Besides, the compound was classed as inactive in assay [20], in assay [14], in assay [15], in assay [16], in assay [17] and in [18].
